# Where “and” joins values, the source holds several entries; their conditions need not be identical. Equal values may be shown once. Inconclusive results are not listed. Entries that show only a call come without a potency. Calls of active or inactive are those of the source. Calls come from the whole dose curve; as a rule, active = well fitted cell-killing curve with a large enough effect in the repeat runs; inconclusive = weak or mixed curves, or effect the other way; inactive = flat fitted curve, though single readings scatter.
# Experiment: cAMP Responsive Elements (CRE) small molecule agonists, cell-based qHTS assay: qHTS cell viability counter screen (AID 2060914); note: nearly all actives have a fitted effect of over 50% in size
# Settings: CRE-bla HEK293T viability, CellTiter-Glo luminescence, 5 h; series mostly up to 92.4 µM
# Method in brief: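 Cytotoxicity was measured as ATP luminescence (CellTiter-Glo, 30 min at room temperature) in the same wells as the CRE-bla FRET read-out. HEK293T CRE-bla cells had 3 h compound exposure at 37C/5% CO2.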
# Potency is the fitted concentration of half-maximal effect.
row,Compound,Potency
1,CC(=O)CCc1ccccc1,inactive
2,C#CC(C)(O)CC(C)C (stereo unspecified),inactive
3,C=CC(=O)NCOCCCC,inactive
4,Nc1nc(N)c2nc(-c3ccccc3)c(N)nc2n1,inactive
5,N[C@H](C(=O)O)[C@@H](O)c1ccc(O)c(O)c1,inactive
6,CCCC[N+](C)(CCCC)CCCC,inactive
7,O=C(Oc1cccc2cccnc12)c1ccccc1,inactive
8,CCCCCCCCCCOCC(O)CN (stereo unspecified),inactive
9,O=C(O)Cn1cnnn1,inactive
10,Cc1ccc(O)cc1,inactive
11,Cc1ccc(/C(=C\CN2CCCC2)c2ccccn2)cc1,inactive
12,Nc1cc(N)cc(C(=O)O)c1,inactive
13,CC(C)(C)CC(C)(C)c1ccc(OCCOCC[N+](C)(C)Cc2ccccc2)cc1,54.4 µM (active) and 29.8 µM (active)
14,CN1CCN(CCCN2c3ccccc3Sc3ccc(S(=O)(=O)N(C)C)cc32)CC1,inactive
15,O=C(O)c1cc(N=Nc2ccc(S(=O)(=O)Nc3ccccn3)cc2)ccc1O,inactive
16,NCCc1ccn[nH]1,inactive
17,CCCCOCC,inactive
18,O=C(O)[C@@H]1[C@H]2C[C@H]3c4[nH]c5ccccc5c4CCN3C[C@@H]2CC[C@@H]1O,inactive
19,CCO/C([O-])=N/c1c[n+](N2CCOCC2)no1,inactive
20,C=CC[N+]1([C@H]2C[C@H]3[C@@H]4CC[C@H]5C[C@H](OC(C)=O)[C@@H](N6CCCCC6)C[C@]5(C)[C@H]4CC[C@]3(C)[C@H]2OC(=O)CC)CCCCC1,inactive
21,CCc1c2c(nc3ccc(OC(=O)N4CCC(N5CCCCC5)CC4)cc13)-c1cc3c(c(=O)n1C2)COC(=O)[C@]3(O)CC,inactive

# Reference: PubChem BioAssay (Tox21)
